Data on seven molecules can be found in PubChem BioAssay (NCATS).

In assay [1] the target is Lysosomal acid glucosylceramidase (Homo sapiens) (UniProt P04062). Description: Glucocerebrosidase-p2 (AID 348; in the data active = potency below about 10 µM; note: potency is the fitted concentration of half-maximal effect). The note with it: purified GBA, blue fluorogenic substrate, 40 min. The essentials: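 Normal human glucocerebrosidase (0.2 nM) with blue fluorogenic substrate (80 uM final) in citrate/phosphate pH 5.9 with 10mM sodium taurocholate, 0.01% tween-20; 40 min RT, NaOH/glycine stop; fluorescence Ex 365/Em 440; AC50 from a titration from 0.6 nM upwards.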
Lysosomal acid glucosylceramidase (Homo sapiens), sequence (P04062 whole entry, looked up): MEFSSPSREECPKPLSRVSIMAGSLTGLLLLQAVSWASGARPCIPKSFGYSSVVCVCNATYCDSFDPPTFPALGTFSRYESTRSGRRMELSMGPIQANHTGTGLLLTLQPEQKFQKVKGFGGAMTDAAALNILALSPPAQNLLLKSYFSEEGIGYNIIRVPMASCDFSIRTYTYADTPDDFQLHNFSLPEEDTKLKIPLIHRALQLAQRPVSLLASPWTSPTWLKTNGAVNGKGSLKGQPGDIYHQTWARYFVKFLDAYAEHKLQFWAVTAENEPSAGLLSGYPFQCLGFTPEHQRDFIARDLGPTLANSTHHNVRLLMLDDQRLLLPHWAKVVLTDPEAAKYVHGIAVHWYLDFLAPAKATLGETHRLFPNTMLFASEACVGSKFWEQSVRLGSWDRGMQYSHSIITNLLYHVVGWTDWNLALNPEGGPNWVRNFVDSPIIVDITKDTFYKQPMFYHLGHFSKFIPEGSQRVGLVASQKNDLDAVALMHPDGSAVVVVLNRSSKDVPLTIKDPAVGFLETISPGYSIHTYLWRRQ

The nature of assay [2]: AP1 Signaling Pathway (AID 357). Note: % is set by controls: 0 for no effect and ±100 for the full control effect. Conditions: ME-180 AP-1-bla reporter, EGF-induced, beta-lactamase ratio, 5 h; at 7.69 µM (top of the series) unless noted. The method, boiled down:
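AP-1-bla ME-180 cells, Opti-MEM + 0.5% dialyzed FBS, plated overnight 37 °C. Cpd titration + EC50 EGF, 5 h 37 °C. CCF4 2.5 h RT; ex 405, em 460/530 ratio → %activity, AC50.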

The target in assay [3] is Cytochrome P450 1A2 (Homo sapiens) (UniProt P05177). Description: p450-cyp1a2 (AID 410; calls by dose curve; note: potency is the fitted concentration of half-maximal effect). Conditions: recombinant CYP1A2, luciferin-ME demethylation, luminescence; series mostly up to 11.4 µM. The essentials: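 Read-out is luminescence from luciferin produced by CYP1A2 demethylation of Luciferin-ME (100uM, at Km). Detection reagent stopped the 60 min NADPH-dependent reaction; signals were normalized to 57 uM furafylline.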
Cytochrome P450 1A2 (Homo sapiens), sequence (P05177 whole entry, looked up): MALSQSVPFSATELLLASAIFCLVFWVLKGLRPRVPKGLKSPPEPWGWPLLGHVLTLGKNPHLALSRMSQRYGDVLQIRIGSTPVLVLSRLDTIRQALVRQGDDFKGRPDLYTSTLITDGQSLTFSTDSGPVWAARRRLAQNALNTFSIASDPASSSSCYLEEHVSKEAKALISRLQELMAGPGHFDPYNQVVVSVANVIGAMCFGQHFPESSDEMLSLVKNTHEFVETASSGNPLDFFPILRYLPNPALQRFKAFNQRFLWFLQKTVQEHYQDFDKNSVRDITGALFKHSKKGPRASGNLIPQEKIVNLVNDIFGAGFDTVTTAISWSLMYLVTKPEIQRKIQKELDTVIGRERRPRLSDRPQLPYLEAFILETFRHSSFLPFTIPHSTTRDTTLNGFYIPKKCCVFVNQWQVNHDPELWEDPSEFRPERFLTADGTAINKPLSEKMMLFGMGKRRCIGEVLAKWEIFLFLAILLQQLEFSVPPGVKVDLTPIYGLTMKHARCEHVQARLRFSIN

Assay [4] can be described thus: NFAT Signaling Pathway (AID 444).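 Note: carbachol stimulus at about its EC50 of 1 µM final; % is set by controls: 0 for no effect and ±100 for the full control effect.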 Conditions: Jurkat NFAT-bla M1, carbachol, beta-lactamase ratio, 5 h; at 7.69 µM (top of the series) unless noted. The method, boiled down:
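Jurkat cells carrying an NFAT-driven β-lactamase reporter and co-transfected muscarinic M1 receptor were treated with compound plus carbachol (1 uM final, an EC50 level) for 5 h at 37 °C. CCF4 loading followed for 1 h at RT; 460/530 nm ratio gave %activity.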

A short description of assay [5]: Stat Signaling Pathway (AID 446).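 Note: ME-180 cervical cancer cells given 40 pM IL-6 alongside compound; SIE-controlled beta-lactamase reporter measured as 460/530 nm FRET emission ratio; % is set by controls: 0 for no effect and ±100 for the full control effect.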 The note with it: ME-180 SIE beta-lactamase reporter, IL-6 stimulated, 5 h; at 7.69 µM (top of the series) unless noted. The method, boiled down: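 Normalization used AC90 stimulation (300 pM IL-6) and AC90 inhibition (125 nM pan-JAK inhibitor at 40 pM IL-6). The underlying signal is SIE-driven beta-lactamase in ME-180 cells after 5 h IL-6 exposure with compound.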

The target in assay [6] is Glucocorticoid receptor (Homo sapiens) (UniProt P04150). Put plainly: GR-GFP Redistribution (AID 450;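 active = compounds whose dose series gives a full or clear partial fitted curve of increased nuclear translocation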; note: potency is the fitted concentration of half-maximal effect). The note with it: U2OS GR-GFP nuclear translocation, laser cytometry, 2 h.
Glucocorticoid receptor (Homo sapiens), sequence (P04150 whole entry, looked up, the tested form may be a part): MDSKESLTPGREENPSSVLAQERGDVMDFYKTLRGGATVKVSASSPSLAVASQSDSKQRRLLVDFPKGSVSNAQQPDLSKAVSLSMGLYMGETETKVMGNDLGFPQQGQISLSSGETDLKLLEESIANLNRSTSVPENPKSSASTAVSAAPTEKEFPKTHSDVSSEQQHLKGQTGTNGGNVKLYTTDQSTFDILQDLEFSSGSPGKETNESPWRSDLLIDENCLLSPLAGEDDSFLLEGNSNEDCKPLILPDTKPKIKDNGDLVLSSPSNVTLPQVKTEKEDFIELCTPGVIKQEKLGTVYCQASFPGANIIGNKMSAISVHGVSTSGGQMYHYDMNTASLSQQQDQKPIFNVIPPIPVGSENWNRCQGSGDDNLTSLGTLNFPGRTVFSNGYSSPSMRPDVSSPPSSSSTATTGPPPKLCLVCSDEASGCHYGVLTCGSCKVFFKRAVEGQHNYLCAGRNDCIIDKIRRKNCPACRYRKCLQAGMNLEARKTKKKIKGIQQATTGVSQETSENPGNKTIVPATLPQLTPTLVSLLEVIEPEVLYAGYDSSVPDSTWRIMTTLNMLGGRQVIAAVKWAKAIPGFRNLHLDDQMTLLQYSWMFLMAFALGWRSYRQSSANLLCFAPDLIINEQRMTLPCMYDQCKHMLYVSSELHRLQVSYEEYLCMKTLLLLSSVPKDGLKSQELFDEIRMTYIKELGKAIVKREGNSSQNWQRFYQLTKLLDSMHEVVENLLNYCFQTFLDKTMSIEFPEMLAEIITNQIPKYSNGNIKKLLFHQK
Assay [7] has the same target. Description: GR-EFC Redistribution (AID 451; calls by dose curve; note: potency is the fitted concentration of half-maximal effect). The note with it: CHO-K1 GR-EFC translocation, beta-gal luminescence, 2 h. The method, boiled down: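 CHO-K1 cells stably expressing nuclear-localized β-gal enzyme acceptor and GR fused C-terminally to the enzyme donor fragment; ligand-driven nuclear translocation restores β-gal by complementation. Compounds titrated up to 46 uM final, 2 h at 37 °C; luminescence read.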

The target of assay [8] is Mitogen-activated protein kinase 10 (Mus musculus) (UniProt Q61831). Description: JNK3 AlphaScreen Assay (AID 530).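 Note: kinase came from lysate of stimulated human HepG2 cells; % is set by controls: 0 for no effect and ±100 for the full control effect.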 The note with it: JNK3 lysate, c-Jun phosphorylation; series mostly up to 11.4 µM. The method, boiled down: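 Biotinylated GST-cJun(1-79) served as substrate for JNK3 in HepG2 lysates stimulated with IL-1beta and TNF-alpha. ATP was 10 uM final, pH 7.6. Ser73 phosphorylation was quantified by AlphaScreen (680 nm excitation).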
(In general: In Alpha technology, singlet oxygen from a donor bead excites a nearby acceptor bead.)

In assay [9] the target is 3',5'-cyclic-AMP phosphodiesterase 4B (Homo sapiens) (UniProt Q07343). Put plainly: qHTS Assay for Inhibitors of PDE-IV (AID 607; active = well fitted activation curve with a large enough effect in the main read-out, with a control signal flat, not every such curve was filed as active; note: % of control where 0% means no effect). Conditions: HEK293 ACTOne CNG channel cells, membrane potential fluorescence; series mostly up to 22.9 µM. The method, boiled down: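 HEK293 ACTOne cells with CNG channel (1000/well), endogenous PDE4; membrane potential dye, compounds up to 22.9 uM final. Fluorescence Ex 535/Em 590; RO 20-1724 (100 uM final) as reference.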
3',5'-cyclic-AMP phosphodiesterase 4B (Homo sapiens), sequence (Q07343 whole entry, looked up): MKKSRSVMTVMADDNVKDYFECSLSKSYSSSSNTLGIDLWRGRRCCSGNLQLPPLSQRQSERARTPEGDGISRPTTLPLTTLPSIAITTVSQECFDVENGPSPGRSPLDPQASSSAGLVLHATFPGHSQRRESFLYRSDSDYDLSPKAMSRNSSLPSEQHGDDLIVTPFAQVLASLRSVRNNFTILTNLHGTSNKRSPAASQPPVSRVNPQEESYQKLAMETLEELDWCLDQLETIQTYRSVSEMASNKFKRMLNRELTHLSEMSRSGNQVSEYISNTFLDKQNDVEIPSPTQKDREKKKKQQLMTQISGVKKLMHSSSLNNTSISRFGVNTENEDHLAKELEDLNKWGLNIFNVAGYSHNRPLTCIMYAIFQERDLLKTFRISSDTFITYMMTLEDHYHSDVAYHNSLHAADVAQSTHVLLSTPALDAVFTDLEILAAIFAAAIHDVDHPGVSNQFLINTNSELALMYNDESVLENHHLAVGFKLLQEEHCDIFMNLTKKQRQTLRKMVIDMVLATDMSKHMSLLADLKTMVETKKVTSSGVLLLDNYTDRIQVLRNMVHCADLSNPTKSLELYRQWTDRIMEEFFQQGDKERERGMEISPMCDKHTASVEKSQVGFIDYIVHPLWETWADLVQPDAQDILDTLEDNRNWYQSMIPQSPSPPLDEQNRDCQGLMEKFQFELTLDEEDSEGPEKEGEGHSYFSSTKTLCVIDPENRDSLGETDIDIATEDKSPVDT
For orientation: qHTS replaces the single test concentration by a dilution series.

A short description of assay [10]: qHTS Assay for Identification of Small Molecule Agonists for Hypoxia Response Element Signaling Pathway (AID 914; active = well fitted activation curve with a large enough effect in the signal ratio, with a control signal flat, not every such curve was filed as active; the % refers to the signal ratio; note: % of control where 0% means no effect). The note with it: ME-180 (cervical carcinoma) HRE-bla reporter, beta-lactamase ratio, CoCl2, 17 h; activation: stronger effect = higher value. The essentials: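 Cells were plated overnight, pin-dosed with compound in a titration series, co-stimulated with EC50 CoCl2 and incubated 17 hours at 37 degrees Celsius. CCF4 substrate was then loaded, and AC50 values came from the 460nm/530nm ratio.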

Assay [11] concerns the target Cytochrome P450 2C19 (Homo sapiens) (UniProt P33261). Description: qHTS Assay for Inhibitors and Substrates of Cytochrome P450 2C19 (AID 899; active = well fitted curve in the direction sought with a large enough effect; an effect the other way counts as inactive or inconclusive; note: potency is the fitted concentration of half-maximal effect; nearly all actives have a fitted effect of over 60% in size). The note with it: recombinant CYP2C19, luciferin-H EGE luminescence; series mostly up to 11.4 µM. The essentials:
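NADPH-dependent conversion of Luciferin-H EGE (10uM, at KM) by 5nM enzyme in 50mM KPO4, 60 min at 37C following 10 min compound preincubation. Stopped with luciferin detection buffer; luminescence read after 20 min.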

Assay [12] concerns the target Cytochrome P450 3A4 (Homo sapiens) (UniProt P08684). Put plainly: qHTS Assay for Activators of Cytochrome P450 3A4 (AID 885; active = well fitted curve in the direction sought with a large enough effect; an effect the other way counts as inactive or inconclusive; note: nearly all actives have a fitted effect of over 65% in size). Conditions: recombinant CYP3A4, Luciferin-PPXE luminescence, 60 min; series mostly up to 11.4 µM. The method, boiled down: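 Human CYP3A4 dealkylates Luciferin-PPXE to luciferin, which luciferase detection converts to light. Substrate was at its KM (25uM), buffer 200mM KPO4, reaction 60 min at RT.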

A number with no mark means an inactive call. Results filed as inconclusive are left out. Activity calls are given as the source filed them. Unless noted, calls come from the whole dose curve; as a rule, active = well fitted curve in either direction with a large enough effect (not every such curve was filed as active); inconclusive = small, poorly fitted or top-dose-only effect, or another doubt; inactive = flat fitted curve, though single readings scatter.

Cytochrome P450 3A4 (Homo sapiens), sequence (P08684 whole entry, looked up): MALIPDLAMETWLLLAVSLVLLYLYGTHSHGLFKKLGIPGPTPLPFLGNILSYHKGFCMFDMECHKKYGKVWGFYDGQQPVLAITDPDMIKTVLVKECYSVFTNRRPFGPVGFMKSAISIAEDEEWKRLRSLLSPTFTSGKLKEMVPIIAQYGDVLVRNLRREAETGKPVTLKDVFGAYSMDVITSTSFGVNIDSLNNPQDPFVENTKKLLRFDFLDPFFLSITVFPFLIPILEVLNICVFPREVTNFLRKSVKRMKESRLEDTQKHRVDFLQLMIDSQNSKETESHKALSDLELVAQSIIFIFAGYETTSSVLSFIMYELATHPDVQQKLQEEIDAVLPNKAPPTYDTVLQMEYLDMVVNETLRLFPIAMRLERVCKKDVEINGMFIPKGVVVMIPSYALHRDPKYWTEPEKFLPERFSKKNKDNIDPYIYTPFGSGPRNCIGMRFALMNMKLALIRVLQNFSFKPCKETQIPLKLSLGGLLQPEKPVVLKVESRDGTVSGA
Cytochrome P450 2C19 (Homo sapiens), sequence (P33261 whole entry, looked up): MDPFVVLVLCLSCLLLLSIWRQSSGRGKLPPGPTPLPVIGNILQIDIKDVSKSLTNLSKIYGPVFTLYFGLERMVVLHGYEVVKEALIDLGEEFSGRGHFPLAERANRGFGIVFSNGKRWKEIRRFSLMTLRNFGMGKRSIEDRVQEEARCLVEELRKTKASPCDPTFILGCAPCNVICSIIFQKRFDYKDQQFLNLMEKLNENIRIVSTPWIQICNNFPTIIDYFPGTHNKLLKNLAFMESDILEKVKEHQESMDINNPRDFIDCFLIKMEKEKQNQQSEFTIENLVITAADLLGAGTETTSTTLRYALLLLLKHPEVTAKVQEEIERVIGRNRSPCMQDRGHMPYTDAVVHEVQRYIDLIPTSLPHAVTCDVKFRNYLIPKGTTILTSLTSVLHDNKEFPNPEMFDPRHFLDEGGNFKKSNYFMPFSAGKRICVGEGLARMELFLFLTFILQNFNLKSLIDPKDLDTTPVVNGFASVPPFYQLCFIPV

For `CCOC(=O)C(C)(C)[C@H](O)C(C)C`, the Potency in assay [1] is over 11.4 µM; in assay [6], over 46 µM; in assay [7], over 9.22 µM. In addition, the activity change, negative = inhibition was -4.38% in [2] and 6.94% in assay [4]. Also, the Potency entry in assay [3], in [8] and in [9] was “inactive” each time. In addition, the activity, negative = inhibition in assay [5] is -3.53%. In [10], the activation was 11.4%.
`CN(C)Cc1ccc(O)c(CN(C)C)n1`: the Potency is over 11.4 µM in assay [1], over 46 µM in [6] and over 9.22 µM in assay [7]. For the same molecule, the activity change, negative = inhibition was 1.16% in assay [2] and 4.31% in assay [4]. For the same molecule, the Potency entry in assay [3], in assay [8] and in [9] was “inactive” throughout. Also, in assay [5], the activity, negative = inhibition is 0.249%. Also, the activation in assay [10] was 2.88%.
As for `N=C(N)SCc1cc(Cl)cc(Cl)c1O`, the Potency is over 11.4 µM in assay [1], 5.01 µM (active) in assay [3], over 46 µM in assay [6] and over 9.22 µM in assay [7]. For the same molecule, the activity change, negative = inhibition is 3.73% in assay [2] and 5.42% in assay [4]. Moreover, the activity, negative = inhibition in assay [5] is 2.98%. Also, the Potency entry in assay [8] and in assay [9] was “inactive” throughout. The activation in [10] is -24.5%.
Take `COc1ccc(NC(=S)Nc2ccccc2)cc1`: the Potency in assay [1] was over 11.4 µM; in assay [3], 1.26 µM (active); in assay [6], over 46 µM; in assay [7], over 9.22 µM; in assay [11] it was 2 µM (active). Besides, the figures for the activity change, negative = inhibition in assay [2] and in [4] were 0.508% and 6.45%, respectively. In addition, the activity, negative = inhibition in assay [5] is 10.3%. Moreover, the Potency result in assay [8] and in [9] was “inactive” in each case. Moreover, the activation in assay [10] was 8.18%.
As for `COc1ccc(-n2c(=O)c(C)nc3cnc(Nc4cccc(OC)c4)nc32)cc1`, the Potency in assay [1] was over 11.4 µM; in [3] it was 15.8 µM (active); in assay [6], over 9.22 µM; in assay [7], over 46 µM. Besides, the results for the activity change, negative = inhibition in [2] and in [4] were -25.7% and 10.5%, respectively. The activity, negative = inhibition in [5] was -24.1%. The Potency entry in assay [8] and in [12] was “inactive” each time.
With `CC1(C)[C@@H]2CC[C@]1(CC(=O)O)[C@H](Cl)C2`, the Potency in assay [1] was over 11.4 µM; in assay [6], over 46 µM; in [7] it was over 9.22 µM. For the same molecule, the activity change, negative = inhibition was 9.82% in assay [2] and 2.95% in [4]. Moreover, the Potency entry in assay [3], in [8] and in assay [9] was “inactive” in each case. Also, the activity, negative = inhibition in [5] is 6.68%. Further, the activation in [10] was 2.22%.
As to `NCC[C@H](N)C(=O)O`, the results for the Potency in [1], in assay [6] and in [7] were over 11.4 µM, over 46 µM and over 9.22 µM, respectively. The activity change, negative = inhibition is -2.63% in assay [2], -8.9% [at 2.29 µM] in assay [3] and 8.74% in assay [4]. In addition, the activity, negative = inhibition in [5] is -3.44%. In addition, the Potency result in assay [8] and in [9] was “inactive” throughout. The activation in assay [10] is -6.29%.
